# PubChem BioAssay (NCI)
# The panel holds about 83,000 compounds, 20% with a hit somewhere; the sample as a whole holds those more often.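 48-hour exposure, single concentration, 96-well plates; percent growth endpoint where 0 means no net growth. Active: below 10.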 Unmarked numbers belong to inactive results. Activity calls are given as the source filed them.
# Tested on: NCI-H226 lung
# Experiment: NCI-60 one-dose screen, 48 h (100 = growth as untreated, 0 = no growth, -100 = all killed)
# Details: 10 µM
row,Structure (SMILES),growth
1,COc1ccc(/C=C/C(=O)c2ccc(NC(=O)CN3C(=O)NC(C)(c4ccccc4)C3=O)cc2)cc1 (configuration not stated),80.3%
2,Cc1ccc(C(C)C)cc1NC(=O)c1ccccc1O,26.6%
3,CC1(c2ccccc2)NC(=O)N(CC(=O)Nc2ccc(C(=O)/C=C/c3ccc(Br)cc3)cc2)C1=O (configuration not stated),43.4%
4,C=C[C@@]12CN3CC[C@]1(O)[C@@](C(=O)OC)(CO2)c1[nH]c2ccccc2c1C3,83.1%
5,COc1ccc(/C=C/C(=O)c2ccc(S(=O)(=O)NCCNc3nc(Nc4ccc(F)cc4)nc(N(C)C)n3)cc2)cc1,21.7%
6,O=c1oc2ccccc2cc1-c1csc(N=Nc2c(O)[nH]c3ccc(Br)cc23)n1,58.4%
7,O=C(CSc1nnc(-c2c[nH]c3ccccc23)n1-c1ccccc1)Nc1ccc(C(=O)/C=C/c2ccccc2Cl)cc1,75.6%
8,O=C(NO)c1ccc(-c2nc3ccc4[nH]ncc4c3c3c2CCCC3)cc1,-28.8% (active)
9,CS(=O)(=O)Nc1ccc(-c2ccc3c(c2)ncn3-c2ccc(NC(=O)Nc3ccc(Br)cc3)cc2)cc1,9.71% (active)
10,O=C(CS(=O)(=O)c1oc(-c2ccc(Cl)cc2)nc1S(=O)(=O)c1ccc(Cl)cc1)N1CCOCC1,78.2%
11,COc1cc(-c2nc3cc(Cl)c(Cl)cc3[nH]2)ccc1OCc1nnc(-c2ccc(Br)cc2)o1,-46.8% (active)
12,COc1cc2c3c(n(CCCn4ccnc4)c(=O)c2cc1OC)-c1nc2c(cc1C3=O)OCO2,30.3%
